Screens deposited in PubChem by Center for Chemical Genomics, University of Michigan.
The full list was thinned out, with hits kept by preference.
Dicer inh – human Dicer pre-microRNA cleavage inhibition. Q9UPY3. cat-ELCCA pre-miR-21 Dicer processing, chemiluminescence; active compounds read high. z-score at 25 µM. 47,000 compounds, 6% hits; in the data active = z-score above about 3, passing the limit was not always enough;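 note: plate controls were vehicle for no effect and no enzyme for full effect; higher signal means more uncleaved substrate so more Dicer inhibition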
Target sequence (Q9UPY3 whole entry, looked up): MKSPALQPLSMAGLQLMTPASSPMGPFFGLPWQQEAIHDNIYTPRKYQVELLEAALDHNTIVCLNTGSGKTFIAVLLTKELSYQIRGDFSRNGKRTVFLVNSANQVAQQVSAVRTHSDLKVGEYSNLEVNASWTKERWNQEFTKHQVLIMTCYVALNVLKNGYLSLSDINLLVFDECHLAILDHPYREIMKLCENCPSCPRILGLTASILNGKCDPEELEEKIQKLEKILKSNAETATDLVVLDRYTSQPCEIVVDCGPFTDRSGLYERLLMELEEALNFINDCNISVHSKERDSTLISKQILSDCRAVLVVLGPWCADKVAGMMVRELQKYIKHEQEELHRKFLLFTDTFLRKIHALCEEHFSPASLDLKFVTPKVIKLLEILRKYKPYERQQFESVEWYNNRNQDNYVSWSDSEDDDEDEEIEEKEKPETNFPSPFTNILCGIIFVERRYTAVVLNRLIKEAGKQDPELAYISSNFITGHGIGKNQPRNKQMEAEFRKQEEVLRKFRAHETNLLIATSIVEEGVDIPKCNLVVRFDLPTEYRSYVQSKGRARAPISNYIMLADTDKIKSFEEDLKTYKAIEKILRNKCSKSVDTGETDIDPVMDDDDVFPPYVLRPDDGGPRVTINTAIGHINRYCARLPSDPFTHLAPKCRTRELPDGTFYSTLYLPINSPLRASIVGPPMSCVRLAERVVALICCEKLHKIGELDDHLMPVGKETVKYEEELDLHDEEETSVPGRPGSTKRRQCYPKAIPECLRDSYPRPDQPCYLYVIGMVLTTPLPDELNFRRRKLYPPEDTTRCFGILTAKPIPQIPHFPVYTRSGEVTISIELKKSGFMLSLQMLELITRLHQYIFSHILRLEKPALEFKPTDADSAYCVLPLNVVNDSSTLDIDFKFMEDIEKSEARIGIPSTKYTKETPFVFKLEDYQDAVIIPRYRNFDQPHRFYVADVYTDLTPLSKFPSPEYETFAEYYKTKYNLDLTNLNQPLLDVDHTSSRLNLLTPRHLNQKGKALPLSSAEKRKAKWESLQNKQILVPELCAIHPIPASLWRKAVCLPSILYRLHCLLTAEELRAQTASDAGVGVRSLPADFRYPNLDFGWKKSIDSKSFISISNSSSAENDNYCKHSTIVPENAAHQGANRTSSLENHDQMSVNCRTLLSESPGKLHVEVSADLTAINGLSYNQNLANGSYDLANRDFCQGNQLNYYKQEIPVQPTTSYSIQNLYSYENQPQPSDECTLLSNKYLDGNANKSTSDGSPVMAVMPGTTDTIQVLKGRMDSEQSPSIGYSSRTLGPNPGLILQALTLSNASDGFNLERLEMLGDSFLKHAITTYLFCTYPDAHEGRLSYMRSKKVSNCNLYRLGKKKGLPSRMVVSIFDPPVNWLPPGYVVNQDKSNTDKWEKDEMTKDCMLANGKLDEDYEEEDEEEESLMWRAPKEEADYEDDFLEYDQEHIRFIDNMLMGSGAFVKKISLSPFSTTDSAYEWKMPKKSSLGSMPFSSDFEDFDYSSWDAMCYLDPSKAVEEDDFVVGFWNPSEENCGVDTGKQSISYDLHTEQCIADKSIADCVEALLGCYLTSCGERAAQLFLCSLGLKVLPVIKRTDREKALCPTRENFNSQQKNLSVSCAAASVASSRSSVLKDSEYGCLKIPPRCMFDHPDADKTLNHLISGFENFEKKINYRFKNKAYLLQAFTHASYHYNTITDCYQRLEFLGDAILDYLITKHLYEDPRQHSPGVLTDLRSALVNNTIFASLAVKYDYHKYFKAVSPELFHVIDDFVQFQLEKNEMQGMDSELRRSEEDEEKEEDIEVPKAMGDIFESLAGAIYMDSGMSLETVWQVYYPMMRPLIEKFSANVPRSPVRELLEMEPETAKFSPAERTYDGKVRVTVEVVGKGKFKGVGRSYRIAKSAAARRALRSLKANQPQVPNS
The depositor's hits bear a star; ! = a repeat was not active.

SMILES	Dicer inh
O=C1c2cccc3cc([N+](=O)[O-])cc(c23)C(=O)N1Cc1ccncc1	3.5*
Cc1cc(C)c(C)c(S(=O)(=O)N2CC(C)OC(C)C2)c1C (stereo not drawn)	0.72
CN(c1ccccc1CNc1nc(Nc2ccc3c(c2)CC(=O)N3)ncc1C(F)(F)F)S(C)(=O)=O	1.7
C=CCOC(=O)c1sc(N2C(=O)c3oc4ccc(C)cc4c(=O)c3C2c2ccc(F)cc2)nc1C (stereo not drawn)	-0.01
Cc1onc(-c2c(Cl)cccc2Cl)c1NC(=O)OCCOc1cc(C(F)(F)F)ccn1	1.2
CC(=O)OCC(=O)c1cc(C(F)(F)F)cc(C(F)(F)F)c1	0.09
CCN(CCS(=O)(=O)c1ccccc1)S(=O)(=O)c1ccc(C)cc1	4.5*
COC(=O)c1sccc1NC(=O)CCC(=O)O	1.5
Nc1ccc(-c2nc3ccc(N)cc3o2)cc1	-0.21
O=C1OC2(CCCC2)OC(=O)C1=Cc1ccoc1	3.5*
CC(=O)Nc1ccc2c(c1)[n+](C)c(C)n2-c1ccccc1	0.47
COc1cc(/C=N/n2cnc3c(sc(=S)n3C)c2=O)ccc1O	-1.7
NC(N)=NC(N)=Nc1ccccc1	-0.24
CCOc1ccc(S(=O)(=O)n2cnc3ccccc32)cc1	4.7*
COCCNC(=O)c1cc2n(n1)C(C(F)(F)F)CC(c1ccco1)N2 (stereo not drawn)	-0.64
Cc1ccc(S(=O)(=O)N2CN(S(=O)(=O)c3ccc(C)cc3)c3ccccc32)cc1	0.85
Cc1cc(C)cc(CC2CC(=O)N(c3ccccc3)C2=O)c1 (stereo not drawn)	-4.4
CCOC(=O)C1=C(CC)NC2=C(C(=O)CCC2)C1c1cccnc1 (stereo not drawn)	-0.45
COCCc1nnc2n1N=C(c1ccc(Br)cc1)CS2	-0.4
NC(=NC(=O)CCn1c(=O)oc2ccccc21)c1ccc(C(F)(F)F)cc1	0.12
Cc1nnc(SC(C(=O)c2c(C)[nH]c3ccccc23)c2ccccc2)s1 (stereo not drawn)	-0.17
CCN(CC(O)Cn1c2ccccc2c2ccccc21)S(=O)(=O)c1ccc(C)cc1 (stereo not drawn)	0.77
COCc1nc(SCc2c(F)cccc2Cl)[nH]c(=O)c1C	0.45
Cn1ncc(NC(=O)O/N=C/c2ccccc2)c1-n1cccc1	-0.83
CC(C)c1ccc(C2C(C#N)=C(N)Oc3cc(O)ccc32)cc1 (stereo not drawn)	4.9*
SMILES	Dicer inh
CCCCOC(=O)NC(Nc1ncccn1)(C(F)(F)F)C(F)(F)F	-1.7
COCCNC(=O)Nc1ccc2nsnc2c1	0.57
CCOC(=O)c1c(NC(=O)C(C)Oc2ccc(OC)cc2)sc2c1CCC(C)C2 (stereo not drawn)	2.7
CCCCCOc1ccc(OC(=O)Cn2cnc3sc4c(c3c2=O)CCCC4)cc1	2.9
COc1cccc2c1OC(C(C)C)N1N=C(c3cc(Cl)ccc3O)CC21 (stereo not drawn)	1.1
O=C(c1ccco1)c1cn(CCOc2ccc(F)cc2)c2ccccc12	1.6
NC(=S)N/N=C/c1c(Sc2ccc(Cl)cc2)nc2sccn12	0.34
COc1ccc(C2CC(C(F)(F)F)n3ncc(C(=O)O)c3N2)cc1OC (stereo not drawn)	0.76
O=C(Nc1csc(C(F)(F)F)c1-c1ccccc1)C(Cl)(Cl)Cl	-0.5
COc1ccc2c(c1)C(C)=CC(C)(C)N2S(=O)(=O)c1ccc(Cl)cc1	-0.32
CCCn1c(CCC(=O)O)ccc1-c1ccc(Br)cc1	1.5
COC(=O)C1=C(C)NC2=C(C(=O)CCC2)C1c1sc2ccccc2c1C (stereo not drawn)	-3.4
OC1=CONN1c1cccc2ncccc12	3.2*
N/C(=N\NC(=O)Nc1ccc(Cl)cc1)c1ccc(C(F)(F)F)cn1	2.4
N#CCSc1nnc(NC(=O)c2ccccc2)s1	-0.37
Cc1cc2nc(-c3cccc(N)c3)oc2cc1C	0.66
CSc1nnc2c(n1)OC(c1ccccc1F)N(C(C)=O)c1ccccc1-2 (stereo not drawn)	-0.61
COc1ccc(S(=O)(=O)NCCNC(=O)N2CCOCC2)cc1	-0.42
S=C(NNC(=S)Nc1ccccc1)Nc1ccccc1	14*
COc1ccc([N+](=O)[O-])c(OC)c1C(N)=O	-2.1
COC(=O)Cn1cc(C(=O)c2ccccc2)c2ccccc21	3.6*
O=C(NC(=S)Nc1ccccc1Cl)c1ccc(F)cc1F	10*
COC(=O)c1sc(N2CCCC2)c(C#N)c1-c1cccs1	-2.2
O=C(CN1c2cccc3cccc(c23)S1(=O)=O)Nc1cccc(F)c1	0
O=[N+]([O-])c1cc(C(F)(F)F)ccc1-n1ccc(C(F)(F)F)n1	-0.94
SMILES	Dicer inh
Cc1ccc(OC(=O)c2ccc(Cl)cc2[N+](=O)[O-])c([N+](=O)[O-])c1	2.5
O=C(NC(=S)Nc1ccccc1Cl)c1ccccc1	2.7
FC(F)(F)c1ccc(CSc2ncc(C(F)(F)F)cc2C(F)(F)F)cc1	-1.1
COc1ccccc1CNc1ncc(-c2cccc(Br)c2)n1C	-0.18
Cc1ccc(C)n1-c1ccc(Br)cc1C(=O)O	8.8
Cc1cccnc1Nc1nc(-c2ccccn2)cs1	-3.3
O=C(O)CCCCCN1C(=O)c2cccc3cccc(c23)C1=O	-0.24
CNCCCN1c2ccccc2CCc2ccccc21	5.6*!
Oc1ccccc1/C=C/c1nc(-c2ccccc2O)n(-c2ccccc2)n1	11*
CC(=O)OC[C@H]1O[C@@H](N2CCOCC2)[C@H](OC(C)=O)[C@@H](OC(C)=O)[C@@H]1OC(C)=O	-0.5
Brc1ccc([C@H]2CN3CCSC3=N2)cc1	1.3
COc1nc2ccccc2nc1CCC(=O)O	3.8*
Cc1ccc(C2CC(=O)C3=C(C2)Nc2ccccc2NC3c2ccc3c(c2)OCO3)cc1 (stereo not drawn)	-1.1
COc1cccc(CC(=O)NC2CCN(c3nccc(C(F)(F)F)n3)CC2)c1	-0.78
Cn1c(=O)c2c(ncn2C/C=C/c2ccccc2)n(C)c1=O	1.2
Cc1nc(SCC(=O)C(C)(C)C)[nH]c(=O)c1Cc1c(F)cccc1Cl	0.96
COC(=O)CN(C#N)c1nc(N(C)C)nc(N(C)C)n1	0.85
Clc1ccc(-n2ncnc2-c2ccccc2)cc1	-0.28
COc1ccc(OC)c(Nc2nc3nonc3nc2Nc2ccc(F)cc2)c1	4.1*
CCCN(c1nc(C)cc(OC)n1)S(=O)(=O)c1ccccc1Cl	6.1*
CC1(C)CC(=O)C2=C(C1)OC1=C(C(=O)CC(C)(C)C1)C2c1ccc(Br)cc1	0.76
COCCCN1C(=O)C(=O)/C(=C(/O)c2ccc(C)cc2)C1c1ccc(N(C)C)cc1 (stereo not drawn)	3.2*
c1ccc2c(c1)NC(c1ccc3c(c1)OCCO3)n1cccc1-2 (stereo not drawn)	2.6
COC(=O)C(O)(NS(=O)(=O)c1ccc(C)cc1)C(F)(F)F (stereo not drawn)	0.35
CCOC(=O)/C(C)=N/Nc1ccccc1	-1
SMILES	Dicer inh
COc1ccc(OC2C(=O)N(CCc3ccc(Cl)cc3)C2c2ccc3c(c2)OCO3)cc1 (stereo not drawn)	4.9*
CC(C)S(=O)(=O)c1csc(NC(=O)Nc2c(Cl)cc(Cl)cc2Cl)c1Cl	0.24
Cc1ccc(NNC(=O)CCc2ccccc2)cc1Cl	-0.78
Cn1c(=O)c2c(ncn2Cc2ccc(Cl)cc2)n(C)c1=O	-0.04
CCOC(=O)C(NCCc1ccccc1)(NC(C)=O)C(F)(F)F (stereo not drawn)	0.6
O=C(Nc1ccc2c(c1)OCCO2)c1cc2ccccc2o1	0.46
O=C(CC1(O)C(=O)N(CCc2ccccc2)c2ccccc21)c1ccc2c(c1)OCO2 (stereo not drawn)	-0.95
